An excerpt weighted towards active compounds, which were near 7.5% of everything screened.
ELG1 genotoxic = inducers of genotoxicity in HEK293T ELG1-luciferase cells; Potency, µM (series often up to 46 µM), without a hit: at the top dose activity change, positive = activation, actives largely listed as activators; 330,000 compounds, 1.3% hits; HEK293T ELG1-luciferase reporter, luminescence, 16 h; note: % of control where 0% means no effect; nearly all actives have a fitted effect of over 60% in size
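HEK293T cells expressing luciferase-tagged ELG1 were exposed to compound or DMSO vehicle for 16 hr at 37 °C and 5% CO2. Luciferase activity was then measured with ONE-Glo after 30 min at room temperature.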
KinaseGlo FLuc = blocks Kinase-Glo luciferase, a counter-screen artifact. Q27757. Kinase-Glo luciferase, ATP luminescence, 8 min. Potency, µM (top dose mostly 38.3 µM), without a hit: at the highest dose activity change, negative = inhibition, actives largely listed as inhibitors. 200,000 compounds, 0.28% hits. AID 1379; note: % is set by controls: 0 for no effect and ±100 for the full control effect; nearly all actives have a fitted effect of over 60% in size
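Substrate mix (final 50 mM imidazole pH 7.2, 50 mM KCl, 7 mM MgCl2, 10 uM ATP, 0.01% Tween 20, 0.05% BSA) plus pin-tool compound, then Kinase-Glo detection mix; 8 min ambient, luminescence read.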
NPC1 prom act = activators of NPC1 promoter | Huh7 NPC1 promoter luciferase reporter, 24 h | Potency, µM (doses to about 9.22 µM), for the others: at the top dose activation, usual class: activators | 320,000 compounds, 2.4% hits | AID 485313; note: % of control where 0% means no effect; nearly all actives have a fitted effect of over 60% in size
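Stable NPC1-promoter luciferase Huh7 line; cpd (DMSO) 24 h, 37 °C, 5% CO2; Amplite luciferase reagent 10 min RT; luminescence readout. qHTS format.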
FLuc modulator = firefly luciferase modulation, counter-screen for miR-21 project; P08659; Potency, µM (titrated, usually from 57.5 µM), for the others: at the highest dose activity change, negative = inhibition, actives largely listed as inhibitors; AID 588342; 360,000 compounds, 6.9% hits; purified FLuc, Km substrates, luminescence inhibition;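 note: plate controls were vehicle for no effect and reference inhibitor for full effect; nearly all actives have a fitted effect of over 55% in size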
Target sequence (P08659 whole entry, looked up): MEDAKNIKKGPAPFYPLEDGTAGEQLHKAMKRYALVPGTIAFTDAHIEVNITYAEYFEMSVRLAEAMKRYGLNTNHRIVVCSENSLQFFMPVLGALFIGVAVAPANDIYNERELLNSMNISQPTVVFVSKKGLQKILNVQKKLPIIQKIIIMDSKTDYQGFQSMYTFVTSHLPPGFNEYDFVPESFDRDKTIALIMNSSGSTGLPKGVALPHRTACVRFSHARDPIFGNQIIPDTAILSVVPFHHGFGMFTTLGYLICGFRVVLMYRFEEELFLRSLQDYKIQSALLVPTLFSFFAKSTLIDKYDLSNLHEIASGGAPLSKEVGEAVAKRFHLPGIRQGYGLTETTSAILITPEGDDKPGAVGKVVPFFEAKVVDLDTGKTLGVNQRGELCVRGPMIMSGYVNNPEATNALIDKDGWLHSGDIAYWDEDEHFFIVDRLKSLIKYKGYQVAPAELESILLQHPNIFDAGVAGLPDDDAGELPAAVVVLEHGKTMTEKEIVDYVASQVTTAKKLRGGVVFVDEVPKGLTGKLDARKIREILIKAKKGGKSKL
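Purified P. pyralis luciferase, 10 nM final, with Km-level 10 uM D-luciferin and 10 uM ATP in 50 mM Tris acetate pH 7.5, 10 mM Mg acetate, 0.01% Tween-20, 0.05% BSA; 6-point qHTS titration about 60 µM downward; luminescence read.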
SMN2 splice up = enhancers of SMN2 splice variant expression; HEK293 SMN2-luciferase splicing reporter, luminescence, 30-36 h; Potency, µM (titrated, usually from 46.1 µM), for the others: top-dose activity change, positive = activation, usual class: activators; AID 1458; 210,000 compounds, 2.8% hits; note: % of control where 0% means no effect; nearly all actives have a fitted effect of over 55% in size
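qHTS luciferase splicing reporter: luminescence rises when SMN2 exon 7 is included in transfected HEK293 cells. Compound exposure lasted 30-36 h at 37C, with 4.5 mM final sodium butyrate as control, followed by a ONE-Glo read.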
Rab9 prom act = activators of Rab9 promoter | Huh7 Rab9 promoter-luciferase reporter, luminescence, 24 h | 320,000 compounds, 2.8% hits | Potency, µM (doses to about 9.22 µM), for the others: at the highest dose activation, negative = inhibition, usual class: activators; note: % of control where 0% means no effect; nearly all actives have a fitted effect of over 60% in size
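Rab9 promoter-driven luciferase in stably transfected Huh7 cells; 1500 cells/well rested 2 h, exposed to compound in DMSO for 24 h at 37 °C, 5% CO2. Luminescence read 10 min after adding luciferase reagent at ambient temperature.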
An asterisk follows results filed as active. Calls come from the whole dose curve; as a rule, active = well fitted curve in the direction sought with a large enough effect; inconclusive = small, poorly fitted or top-dose-only effect, or another doubt; inactive = no such curve, though single readings can be large; an effect the other way counts as inactive or inconclusive. Potency is the fitted concentration of half-maximal effect.

Screening CC(Sc1ccccc1)C(=O)NCC(c1ccco1)N1CCCCC1 (stereo not given) returned ELG1 genotoxic 1%, NPC1 prom act -5%, FLuc modulator 3% and Rab9 prom act -6%.
Cc1ccc(NC(=O)Nc2cnccn2)cc1 was read as ELG1 genotoxic inconclusive, NPC1 prom act inconclusive, FLuc modulator 17µM* and Rab9 prom act inconclusive.
`CCOc1ccc(-c2cc(CCCC(=O)NCCc3ccccc3)no2)cc1` gave ELG1 genotoxic inconclusive, KinaseGlo FLuc -1%, NPC1 prom act 10%, FLuc modulator inconclusive, SMN2 splice up -30% and Rab9 prom act -2%.
Screening CCC(=O)N1c2ccccc2[C@@H](N(C(C)=O)c2ccccc2)C[C@H]1C returned ELG1 genotoxic 23µM*, KinaseGlo FLuc 2%, NPC1 prom act 2%, FLuc modulator 0%, SMN2 splice up 7.9µM* and Rab9 prom act 14%.
Screening COc1cc(NC(=O)c2cc3ccccc3cc2O)c(OC)cc1Cl returned ELG1 genotoxic -6%, NPC1 prom act inconclusive, FLuc modulator 9.5µM* and Rab9 prom act -7%.
`O=C(Nc1ccc2c(c1)OCCO2)C1CCN(c2ncccn2)CC1` gave ELG1 genotoxic inconclusive, KinaseGlo FLuc -4%, NPC1 prom act 8%, FLuc modulator 15µM*, SMN2 splice up 24% and Rab9 prom act 28%.
Screening COc1ccc(CCNC(=O)CCS(=O)(=O)Cc2ccccc2C)cc1OC returned ELG1 genotoxic -2%, NPC1 prom act 0%, FLuc modulator -3% and Rab9 prom act -1%.
N/C(=N\OC(=O)c1cccc([N+](=O)[O-])c1)c1cccnc1 was read as ELG1 genotoxic 9%, KinaseGlo FLuc 0%, NPC1 prom act -2%, FLuc modulator inconclusive, SMN2 splice up -3% and Rab9 prom act 4%.
Screening CSCCC(NS(=O)(=O)c1ccccc1F)C(=O)Nc1ccncc1 (stereo not given) returned ELG1 genotoxic 3%, NPC1 prom act 1%, FLuc modulator 7% and Rab9 prom act -5%.
For Cc1ccc2cccc(OCC(=O)Nc3cccc(S(=O)(=O)N4CCCC4)c3)c2n1 the results were ELG1 genotoxic -12%, NPC1 prom act -2%, FLuc modulator 0% and Rab9 prom act -3%.
Screening CC(N=Cc1c(O)c2ccccc2oc1=O)C(=O)O (stereo not given) returned ELG1 genotoxic -4%, KinaseGlo FLuc -5%, NPC1 prom act -5%, FLuc modulator -14%, SMN2 splice up -8% and Rab9 prom act -8%.
Screening CS(=O)(=O)c1ccc2nc(NC(=O)c3cc(-c4ccccc4)nn3-c3ccccc3)sc2c1 returned ELG1 genotoxic -5%, KinaseGlo FLuc -1%, NPC1 prom act -3%, FLuc modulator -7%, SMN2 splice up -27% and Rab9 prom act -2%.
For O=C(Nc1ccccn1)c1cccc(S(=O)(=O)N2CCCCC2)c1 the results were ELG1 genotoxic -1%, KinaseGlo FLuc 0%, NPC1 prom act -1%, FLuc modulator -5%, SMN2 splice up -2% and Rab9 prom act -3%.
Cc1ccc(CNC(=O)c2cc(S(=O)(=O)N3CCCCCC3)cn2C)cc1 was read as FLuc modulator -3%.
Screening Cc1cc(C)c2nc(-c3ccccn3)cc(C(=O)Nn3cnnc3)c2c1 returned ELG1 genotoxic 0%, KinaseGlo FLuc 0%, NPC1 prom act -3%, FLuc modulator 19µM*, SMN2 splice up 0% and Rab9 prom act 2%.
`Cn1cc(/C=N\NC(=O)c2cccs2)c2ccccc21` gave ELG1 genotoxic 11µM*, KinaseGlo FLuc -3%, NPC1 prom act inconclusive, FLuc modulator inconclusive, SMN2 splice up 14µM* and Rab9 prom act 2.2µM*.

Screening data deposited in PubChem BioAssay by National Center for Advancing Translational Sciences (NCATS).
